A short description of experiment [1]: antimalarial activity against Dd2 strain (AID 2302;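 active = growth inhibition above 50% at the single 2 µM test dose, taken to imply half-maximal potency below 2 µM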;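 note: 0% = DMSO untreated growth and 100% = chloroquine plus artemisinin killed control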). Particulars: P. falciparum Dd2 in RBCs, LDH growth readout, 72 h; at 2 µM; active compounds read high.
The nature of experiment [2]: HepG2 cytotoxicity, primary screen, cytotoxicity control for P. falciparum antimalarial project, cell-based, ATP luminescence (AID 2303;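 active = inhibition above 50%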;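 note: 0% = DMSO wells and 100% = digitonin-killed cells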). The note with it: HepG2 viability, 24-48 h, at 10 µM, active compounds read high.
For experiment [3], the target named is L-lactate dehydrogenase (Plasmodium falciparum (isolate CDC / Honduras)) (UniProt Q27743). Briefly: PfLDH activity inhibition – cell lysate, 3D7 strain, counter-screen for P. falciparum growth inhibition project (AID 2304).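 Note: 0% = vehicle and 100% = reference inhibitor.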 Particulars: P. falciparum 3D7 crude extract, LDH APAD/NBT absorbance; at 2 µM; active compounds read high.
Experiment [4] can be described thus: inhibition of 3D7 malaria parasite growth – strain 3D7 (AID 2306).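 Note: 0% = DMSO wells and 100% = chloroquine plus artemisinin control wells.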 Particulars: P. falciparum 3D7 erythrocytic growth, LDH absorbance, 72 h; at 2 µM; active compounds read high.
Experiment [5] concerns the target Calcium-dependent protein kinase 1 (Plasmodium falciparum (isolate 3D7)) (UniProt P62344). Briefly: PfCDPK1 kinase inhibitors, biochemical, TCAMS library (AID 1159585; cut-off not given, nearly all actives have IC50 up to about 0.98 µM;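 note: inhibitors leave more ATP so luminescence rises with inhibition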). Particulars: recombinant PfCDPK1, Kinase-Glo ATP depletion luminescence. A general note: Kinase-Glo reads ATP consumption through a luciferase reaction.
In experiment [6] the target is Plasmodium falciparum protein kinase 6 (PK6, PF3D7_1337100) (UniProt Q8IDW1). Kind of experiment: PfPK6 kinase inhibitors, biochemical, TCAMS library (AID 1159586). Particulars: recombinant PfPK6, Kinase-Glo ATP depletion luminescence.
Experiment [7] addresses Protein kinase 7 (PK7), Plasmodium falciparum 3D7 (PF3D7_0213400) (UniProt Q7YTF7). Kind of experiment: inhibition of Plasmodium PK7 catalytic activity – biochemical, TCAMS antimalarial set, Kinase-Glo luminescence (AID 1159587). Particulars: recombinant PfPK7, Kinase-Glo ATP depletion luminescence.
Experiment [8] concerns the target Calcium-dependent protein kinase 4 (Plasmodium falciparum (isolate 3D7)) (UniProt Q8IBS5). Kind of experiment: PfCDPK4 kinase inhibitors, biochemical, TCAMS library (AID 1159588; cut-off not given, nearly all actives have IC50 up to about 0.91 µM). The note with it: recombinant PfCDPK4, Kinase-Glo ATP depletion luminescence.

Values without a mark were called inactive. For part of these data: Entries with a potency or affinity are not part of this list. The source made the active and inactive calls. Unless noted, the rule behind the calls is not given here.

What is called inhibition is the change of the read-out against control, counted positive when it falls.

Protein kinase 7 (PK7), Plasmodium falciparum 3D7 (PF3D7_0213400), sequence (Q7YTF7 1-343): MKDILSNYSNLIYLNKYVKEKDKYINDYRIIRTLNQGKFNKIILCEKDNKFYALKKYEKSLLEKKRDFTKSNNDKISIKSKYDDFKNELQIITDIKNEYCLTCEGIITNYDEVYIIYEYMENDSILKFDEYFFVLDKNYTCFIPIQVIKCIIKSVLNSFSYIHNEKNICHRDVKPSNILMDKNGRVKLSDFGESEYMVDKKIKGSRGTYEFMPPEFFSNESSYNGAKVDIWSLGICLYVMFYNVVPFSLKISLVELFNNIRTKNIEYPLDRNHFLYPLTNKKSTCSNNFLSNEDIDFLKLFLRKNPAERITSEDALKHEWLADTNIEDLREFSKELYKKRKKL
L-lactate dehydrogenase (Plasmodium falciparum (isolate CDC / Honduras)), sequence (Q27743 whole entry, looked up): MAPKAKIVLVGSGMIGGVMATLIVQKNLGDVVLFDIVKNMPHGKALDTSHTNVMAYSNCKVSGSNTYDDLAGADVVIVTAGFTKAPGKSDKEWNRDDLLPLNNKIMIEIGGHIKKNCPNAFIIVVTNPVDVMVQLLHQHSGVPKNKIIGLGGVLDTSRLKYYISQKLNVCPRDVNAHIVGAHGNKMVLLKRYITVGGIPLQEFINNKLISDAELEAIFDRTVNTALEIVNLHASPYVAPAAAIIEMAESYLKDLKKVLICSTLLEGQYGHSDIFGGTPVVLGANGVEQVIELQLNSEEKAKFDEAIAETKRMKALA
Calcium-dependent protein kinase 1 (Plasmodium falciparum (isolate 3D7)), sequence (P62344 whole entry, looked up): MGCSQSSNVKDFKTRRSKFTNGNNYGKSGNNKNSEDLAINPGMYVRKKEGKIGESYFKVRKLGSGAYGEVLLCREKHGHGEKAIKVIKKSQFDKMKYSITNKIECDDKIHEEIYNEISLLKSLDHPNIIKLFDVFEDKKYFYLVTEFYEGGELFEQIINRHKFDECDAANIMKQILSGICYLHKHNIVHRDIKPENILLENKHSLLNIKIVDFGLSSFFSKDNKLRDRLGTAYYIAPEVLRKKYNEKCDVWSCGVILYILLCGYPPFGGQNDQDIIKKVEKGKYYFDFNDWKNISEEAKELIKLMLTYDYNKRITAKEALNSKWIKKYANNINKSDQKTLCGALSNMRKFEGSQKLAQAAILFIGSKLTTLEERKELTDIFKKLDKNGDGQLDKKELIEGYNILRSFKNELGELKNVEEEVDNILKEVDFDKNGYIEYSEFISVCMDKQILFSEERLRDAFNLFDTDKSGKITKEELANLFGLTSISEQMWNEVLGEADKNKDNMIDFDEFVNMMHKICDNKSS
Plasmodium falciparum protein kinase 6 (PK6, PF3D7_1337100), sequence (Q8IDW1 1-305): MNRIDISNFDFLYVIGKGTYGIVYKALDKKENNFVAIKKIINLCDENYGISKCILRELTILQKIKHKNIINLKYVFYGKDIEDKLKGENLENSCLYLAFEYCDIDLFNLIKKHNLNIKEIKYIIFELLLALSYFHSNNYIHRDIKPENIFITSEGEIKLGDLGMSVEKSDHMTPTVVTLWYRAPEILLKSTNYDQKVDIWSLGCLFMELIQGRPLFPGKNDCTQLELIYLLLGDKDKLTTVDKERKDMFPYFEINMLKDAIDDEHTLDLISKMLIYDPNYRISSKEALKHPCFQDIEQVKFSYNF
Calcium-dependent protein kinase 4 (Plasmodium falciparum (isolate 3D7)), sequence (Q8IBS5 whole entry, looked up): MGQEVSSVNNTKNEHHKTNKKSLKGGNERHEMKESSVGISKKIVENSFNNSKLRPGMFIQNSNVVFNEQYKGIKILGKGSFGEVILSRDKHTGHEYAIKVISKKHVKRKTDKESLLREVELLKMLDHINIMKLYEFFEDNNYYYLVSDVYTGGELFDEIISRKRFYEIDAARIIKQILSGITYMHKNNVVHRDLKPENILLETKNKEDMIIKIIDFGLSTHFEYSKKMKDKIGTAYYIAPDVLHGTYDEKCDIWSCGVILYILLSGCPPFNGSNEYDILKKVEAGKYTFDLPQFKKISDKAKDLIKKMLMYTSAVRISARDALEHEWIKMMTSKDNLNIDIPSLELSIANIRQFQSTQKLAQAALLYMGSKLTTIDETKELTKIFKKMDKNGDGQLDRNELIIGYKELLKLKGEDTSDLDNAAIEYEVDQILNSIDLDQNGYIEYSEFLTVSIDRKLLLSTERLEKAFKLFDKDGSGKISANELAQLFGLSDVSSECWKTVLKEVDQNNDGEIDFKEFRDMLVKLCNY

In the case of `COc1ccc2c(NN=Cc3ccc(F)cc3)ccnc2c1`, the figures for the growth inhibition in experiment [1] and in experiment [4] were 99% (active) and 100% (active), respectively. The results for the inhibition in experiment [2] and in experiment [3] were 14% and -4%, respectively. Also, the result in experiment [5], in experiment [6], in experiment [7] and in experiment [8] was inactive.
With `COc1ccc2nc(Nc3nc4ccncc4[nH]3)sc2c1`, the growth inhibition in experiment [1] was 26%; in experiment [4], 88% (active). Moreover, the values for the inhibition in experiment [2] and in experiment [3] were 8% and 0%, respectively. For the same molecule, the result in experiment [5], in experiment [6], in experiment [7] and in experiment [8] was inactive.
With `CCCc1cc(C(=O)N[C@@H](Cc2ccccc2)[C@H](O)CNC(C)(C)c2cccc(OC)c2)c(F)c(N2CCCC2=O)c1`, the growth inhibition in experiment [1] and in experiment [4] was 98% (active) each time. In addition, the inhibition is 7% in experiment [2] and 0% in experiment [3]. The result in experiment [5], in experiment [6], in experiment [7] and in experiment [8] was inactive.
As to `O=C(c1cc(-c2cccs2)[nH]n1)N1CCN(S(=O)(=O)c2ccc(Cl)s2)CC1`, the growth inhibition was 80% (active) in experiment [1] and 84% (active) in experiment [4]. In addition, the inhibition in experiment [2] is 20%; in experiment [3], 1%. The outcome in experiment [5], in experiment [6], in experiment [7] and in experiment [8] was inactive.
As to `O=C(N[C@@H](CC1CCCCC1)C(=O)NCCN1CCCCC1)c1ccc(O)c(-c2ccc(Cl)c(Cl)c2)c1`, the growth inhibition in experiment [1] was 99% (active); in experiment [4], 97% (active). Moreover, the inhibition is 14% in experiment [2] and -6% in experiment [3]. In addition, the result in experiment [5], in experiment [6], in experiment [7] and in experiment [8] was inactive.
As to `Cc1ccccc1OCCCN1CCN(CC(c2ccc(F)cc2)N2CCN(C(C)C)CC2)CC1` (stereo not drawn), the growth inhibition was 64% (active) in experiment [1] and 99% (active) in experiment [4]. The inhibition is 20% in experiment [2] and 2% in experiment [3]. The outcome in experiment [5], in experiment [6], in experiment [7] and in experiment [8] was inactive.
As for `COc1ccccc1-c1cccc2c(NC(=O)Nc3ccc4nccc(N5CCN(C)CC5)c4c3)ccnc12`, the growth inhibition in experiment [1] is 34%; in experiment [4], 94% (active). The values for the inhibition in experiment [2] and in experiment [3] were 3% and 5%, respectively. Further, the outcome in experiment [5], in experiment [6], in experiment [7] and in experiment [8] was inactive.
Consider `CC(C)(C)c1ccc(C(=O)NC2CCC(CCN3CCc4ccc(S(C)(=O)=O)cc4CC3)CC2)cc1C(F)(F)F` (stereo not drawn), for which the figures for the growth inhibition in experiment [1] and in experiment [4] were 11% and 88% (active), respectively. In addition, the inhibition in experiment [2] is 54% (active); in experiment [3], -8%. Besides, the result in experiment [5], in experiment [6], in experiment [7] and in experiment [8] was inactive.
On to `O=C(Nc1cccc(-c2nn3ccccc3c2-c2ccnc(Nc3cccc(F)c3)n2)c1)c1c(F)ccc(F)c1F`, for which the results for the growth inhibition in experiment [1] and in experiment [4] were 73% (active) and 96% (active), respectively. Also, the inhibition is 33% in experiment [2] and -1% in experiment [3]. Further, the result in experiment [5], in experiment [6], in experiment [7] and in experiment [8] was inactive.
For `Cn1cncc1-c1cc2c(Nc3ccc(OCc4ccccc4)cc3)ncnc2cn1`, the growth inhibition was 75% (active) in experiment [1] and 99% (active) in experiment [4]. Further, the figures for the inhibition in experiment [2] and in experiment [3] were -1% and 4%, respectively. Also, the outcome in experiment [5], in experiment [6], in experiment [7] and in experiment [8] was inactive.
As for `O=c1[nH]c2ccc3[nH]cccc3c2c1C=Nc1ccc(Cn2ccnc2)cc1`, the growth inhibition in experiment [1] was 85% (active); in experiment [4] it was 101% (active). The results for the inhibition in experiment [2] and in experiment [3] were 33% and 1%, respectively. Besides, the outcome in experiment [5], in experiment [6], in experiment [7] and in experiment [8] was inactive.
Take `Cc1noc(C)c1-c1cccc(CNCc2ccc(-c3ccc(-c4nc5c(C)cccc5[nH]4)cc3)cc2)c1`: the growth inhibition in experiment [1] is 95% (active); in experiment [4], 102% (active). Further, the values for the inhibition in experiment [2] and in experiment [3] were 28% and 5%, respectively. Also, the outcome in experiment [5], in experiment [6], in experiment [7] and in experiment [8] was inactive.
For the molecule `Cn1nccc1C(=O)NCCNCc1cccc(-c2ccc(-c3nc4ccccc4[nH]3)s2)c1`, the figures for the growth inhibition in experiment [1] and in experiment [4] were 94% (active) and 100% (active), respectively. In addition, the inhibition was 22% in experiment [2] and -4% in experiment [3]. In addition, the result in experiment [5], in experiment [6], in experiment [7] and in experiment [8] was inactive.
For the molecule `COc1ccc2nccc([C@@H](O)CN3CCC(NCc4nc5c(OCc6ccccc6)cccc5[nH]4)CC3)c2c1`, the figures for the growth inhibition in experiment [1] and in experiment [4] were 34% and 101% (active), respectively. Besides, the inhibition was 6% in experiment [2] and 3% in experiment [3]. Also, the outcome in experiment [5], in experiment [6], in experiment [7] and in experiment [8] was inactive.
Take `O=C(Nc1ccc(N2CCCCC2)c(Cl)c1)c1ccc(Br)o1`: the growth inhibition in experiment [1] and in experiment [4] was 94% (active) throughout. The figures for the inhibition in experiment [2] and in experiment [3] were -8% and -1%, respectively. The result in experiment [5], in experiment [6], in experiment [7] and in experiment [8] was inactive.
Consider `Clc1nc(Cl)c2c(ccn2Cc2ccccc2)n1`, for which the values for the growth inhibition in experiment [1] and in experiment [4] were 61% (active) and 100% (active), respectively. Moreover, the inhibition in experiment [2] is -14%; in experiment [3], -11%. The outcome in experiment [5], in experiment [6], in experiment [7] and in experiment [8] was inactive.
`CC(C(=O)Nc1ccc(Br)cc1Br)N1CCN(C(=O)c2ccco2)CC1` (stereo not drawn): the figures for the growth inhibition in experiment [1] and in experiment [4] were 84% (active) and 91% (active), respectively. The inhibition in experiment [2] is 3%; in experiment [3] it was -3%. Moreover, the result in experiment [5], in experiment [6], in experiment [7] and in experiment [8] was inactive.
Consider `CCN(CCCN1CCCCC1)c1cc(C)nc(Nc2ccc(Br)cc2F)n1`, for which the values for the growth inhibition in experiment [1] and in experiment [4] were 24% and 95% (active), respectively. In addition, the inhibition in experiment [2] is 32%; in experiment [3], -6%. Moreover, the outcome in experiment [5], in experiment [6], in experiment [7] and in experiment [8] was inactive.
In the case of `Cc1cccc2[nH]c(-c3ccc(-c4ccc(CNCC5CCCO5)cc4)cc3)nc12` (stereo not drawn), the growth inhibition is 81% (active) in experiment [1] and 101% (active) in experiment [4]. Moreover, the inhibition in experiment [2] is 36%; in experiment [3], -4%. The result in experiment [5], in experiment [6], in experiment [7] and in experiment [8] was inactive.
Consider `CN1CCN(Cc2ccc(OCc3cccc(COc4ccc(CN5CCN(C)CC5)cc4I)c3)c(I)c2)CC1`, for which the growth inhibition is 69% (active) in experiment [1] and 92% (active) in experiment [4]. Also, the figures for the inhibition in experiment [2] and in experiment [3] were 93% (active) and 0%, respectively. In addition, the result in experiment [5], in experiment [6], in experiment [7] and in experiment [8] was inactive.
For `CC(CCON1C(N)=NC(N)=NC1(C)C)c1ccc(Cl)cc1` (stereo not drawn), the growth inhibition in experiment [1] was 97% (active); in experiment [4], 93% (active). Further, the inhibition in experiment [2] is 64% (active); in experiment [3], -5%. Besides, the outcome in experiment [5], in experiment [6], in experiment [7] and in experiment [8] was inactive.

The values above are taken from PubChem BioAssay.
